Compound activity from PubChem BioAssay.
Only some compounds are listed: those with a hit (about 6.7% of all), similar ones and a draw of the others.
SW480 rereplic – DNA re-replication induction in SW480 cells; SW480 DNA re-replication, Hoechst DNA content imaging, 48 h; Potency, µM (top dose mostly 46.1 µM), for the others: at the highest dose re-replication activation, hits mostly activators; actives 1.8% (n = 340,000); note: % of control where 0% means no effect; nearly all actives have a fitted effect of over 55% in size
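Treated cells incubate 48 hr (37 C, 5% CO2), are stained 40 min with Hoechst, and nuclear fluorescence is enumerated; a rise in nuclei with high DNA signal marks re-replication.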
KB-3-1 cytotox – KB-3-1 parental cell cytotoxicity | actives 1.4% (n = 400,000) | Potency, µM (top dose mostly 46.1 µM), hits mostly cytotoxic | KB-3-1 viability, CellTiter-Glo ATP luminescence, 72 h; note: % is set by controls: 0 for no effect and ±100 for the full control effect; nearly all actives have a fitted effect of over 60% in size
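Parental KB-3-1 viability, qHTS format: 72 h compound exposure, 37 °C; CellTiter-Glo; media-only wells and DMSO plates as controls; concentration-effect fits on corrected data.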
PINK1 modulator – modulators of PINK1 expression; AID 624263; actives 0.2% (n = 410,000); Potency, µM (doses to about 76.6 µM), for inactives: at the highest dose activation (PINK1 increase), actives largely listed as activators; PINK1 immunofluorescence, high-content cytometry, 24 h; active = well fitted activation curve with a large enough effect; inconclusive = small, poorly fitted or top-dose-only effect; cell line not stated here; note: % of control where 0% means no effect; nearly all actives have a fitted effect of over 65% in size
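Stable cell line treated 24 h with compounds at 5 concentrations (CCCP controls), then fixed and immunostained for PINK1 plus nuclear and cell stains; PINK1 immunofluorescence quantified by laser-scanning microplate cytometry.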
MCF10A rereplic – inducers of DNA re-replication in MCF 10A breast cells. MCF 10A DNA re-replication, Hoechst nuclear intensity, 48 h. Potency, µM (highest dose often 46.1 µM), for the others: at the top dose activity, positive = re-replication, usual class: activators. actives 2.9% (n = 350,000). AID 624296; note: % of control where 0% means no effect; nearly all actives have a fitted effect of over 50% in size
KB-V1 cytotox – KB-V1 MDR subline cytotoxicity. KB-V1 MDR cells viability, CellTiter-Glo, 72 h. Potency, µM (doses to about 46.1 µM), most hits filed as cytotoxic. actives 3.4% (n = 400,000); note: % is set by controls: 0 for no effect and ±100 for the full control effect; nearly all actives have a fitted effect of over 60% in size
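Cytotoxicity via CellTiter-Glo luminescence after 72 h compound exposure at 37 degrees C. Cells: drug-selected KB-V1 line, DMEM phenol-red free plus 10% FBS. Compounds tested at multiple concentrations; normalized data fitted to concentration-effect curves.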
Numbers without * were called inactive; i = inactive; ? = inconclusive; / = no result given; ! = a repeat was not active; [ ] = dose if it differs, or a comment. Unless noted, calls come from the whole dose curve; as a rule, active = well fitted curve in the direction sought with a large enough effect; inconclusive = small, poorly fitted or top-dose-only effect, or another doubt; inactive = no such curve, though single readings can be large; an effect the other way counts as inactive or inconclusive. Potency is the fitted concentration of half-maximal effect.

SMILES	SW480 rereplic	KB-3-1 cytotox	PINK1 modulator	MCF10A rereplic	KB-V1 cytotox
COc1ccc(C2=Nn3c(nnc3-c3ccc(OC)cc3)SC2)cc1	1.84µM*	0.651µM*	1.6%[38.3 µM]	0.92µM*	1.3µM*
COc1ccc2c(CN(C)c3ccccc3)cc(=O)oc2c1	-5.2%	i	1.7%	-9.3%	18.4µM*
CCOC(=O)[C@]12CCCC=C1N(Cc1ccc(Cl)cc1Cl)C(=O)[C@H](CC(=O)NCC1CCCCC1)C2	/	i	0.7%	/	?
COc1nc(N(c2ccccc2)c2ccccc2)nc(-n2ccnc2)n1	-4.7%	i	-1.2%	16.4µM*	?
O=C(OCC(=O)N1CCN(C(=O)c2ccco2)CC1)c1cc(-c2ccccc2)nc2ccccc12	6.8%	i	-2.1%	?	i
O=C(c1ccc2c(c1)OCO2)N1CCN(c2cccc(C(F)(F)F)c2)CC1	?	13µM*	7.5%	11.6µM*	16.4µM*
COc1cc2c(cc1OC)C(C)N(C(=O)c1cc3c(s1)-c1ccccc1OC3)CC2 (stereo not drawn)	12.9%	?	-0.4%	?	?
COc1cccc2c1OCC(C(=O)O)C2 (stereo not drawn)	-9.4%	i	0.0%	-2.9%	i
C=CCNc1cc(C(F)(F)F)nc(-c2ccccn2)n1	-1.9%	i	-0.1%	3.1%	i
CC1CCc2c(sc(NC(=O)CSc3nnc(-c4ccccc4)o3)c2C#N)C1 (stereo not drawn)	-82.3%	i	9.3%	14.8%	?
COc1ccc(-c2oc(=O)c3cc(OC)c(OC)cc3c2-c2ccc3c(c2)OCO3)cc1	?	i	-0.3%	26.4%	i
Cc1ccc2c(c1)c(C)cc[n+]2Cc1ccccc1	0.9%	8.2µM*	6.3%	1.3%	i
COc1ccc(S(=O)(=O)N2CCOCC2)cc1NC(=O)c1ccc(SC)cc1OC	/	i	2.3%	/	?
Cc1ccc(OCC(=O)N/N=C\c2c(C)n(C)c3ccccc23)c([N+](=O)[O-])c1	14.6µM*	?	2.0%	?	?
Cc1ccc(-c2cccc(C(=O)NCCc3ccccc3)n2)c2ccccc12	?	i	5.2%	-3.3%	i
CC(=O)Nc1ccc(NC(=O)c2ccc(-c3c(C)noc3C)c3ccoc23)cc1	/	i	4.1%	/	i
COC(=O)CNC(=O)c1cn(CC(C)C)c(=O)c2cc(OC)c(OC)cc12	-11.2%	i	-1.8%	4.3%	i
C[C@@H]1CNC(=O)c2c(C(=O)Nc3ccc(CNC(=O)OC(C)(C)C)cc3)ncn21	/	i	0.8%	/	?
Cc1c(C(=O)N2CCCCC2)c(S(=O)(=O)NCc2ccc(Cl)cc2)c(C)n1C	4.7%	i	-0.7%	-4.0%	i
COc1ccc(CCCN2CCC(CN3C(=S)NC[C@@H]3Cc3ccccc3)CC2)cc1OC	-3.1%	i	1.5%	?	i
O=C(COc1coc(CN2CCN(c3ccc(F)cc3)CC2)cc1=O)NC1CCCCC1	-0.8%	?	0.7%	8.3%	4.11µM*
O=C(NC1CCOCC1)C1CCC(=O)N(Cc2ccc(Cl)cc2)C1 (stereo not drawn)	9.2µM*	?	0.5%	9.4%	i
Cc1cccc(OCC(=O)OCc2cc(=O)n3nc(-c4cccs4)sc3n2)c1	/	i	1.9%	/	i
CC(=O)c1cnc2c(-c3ccccc3)cnn2c1C	-1.6%	?	-6.7%	16.0%	20.6µM*
OCCc1c[nH]c2ccc(OCc3ccccc3)cc12	-4.6%	i	1.6%	-4.1%	i
SMILES	SW480 rereplic	KB-3-1 cytotox	PINK1 modulator	MCF10A rereplic	KB-V1 cytotox
CN(C)CCNc1cc(N2CCN(C)CC2)ncn1	/	i	-0.9%	/	i
O=C(NCc1ccccc1)c1cc2nc(C3CC3)cc(C(F)(F)F)n2n1	-2.3%	i	-1.2%	9.3%	23.1µM*
O=C(Nc1ccc(Oc2ccc(S(=O)(=O)N3CCOCC3)cn2)cc1)c1ccco1	-7.4%	i	2.6%	4.4%	18.4µM*
O=C1c2ccc([N+](=O)[O-])cc2C(=O)N1c1ccc(Cl)cn1	12.5%	i	3.9%	-14.0%	i
COc1cccc(N2CCN(C(=O)c3cc4c(=O)n(Cc5ccco5)ccc4nc3C)CC2)c1	/	/	2.1%	/	/
CC1CCC(C(C)C)C(NC(=O)c2ccncc2)C1 (stereo not drawn)	/	i	0.3%	/	i
COc1ccc(NS(=O)(=O)c2ccc(-c3cnc(C4CC4)o3)cc2)cc1OC	3.3%	2.06µM*	6.7%	?	?
CCC(=O)n1nc(-c2ccccc2)nc1SCC(=O)Nc1ccc(C)cc1	-18.9%	i	0.0%	-0.2%	20.6µM*
Cc1cc(NC(=O)CN2C(=O)c3cccnc3Sc3ccccc32)ccc1Br	/	i	0.6%	/	i
COc1cccc(CN(C)C(=O)c2cnn(-c3ncc4c(n3)-c3ccccc3CCC4)c2C)c1	/	/	0.2%	/	/
CCn1nc(NC(=O)c2ccncc2)c2cc3ccc(C)cc3nc21	6.9%	i	1.4%[38.3 µM]	?	9.2µM*
C=CCOC(=O)C1=C(C)NC(SCC)=C(C#N)C1c1ccc(Cl)cc1 (stereo not drawn)	?	?	?	23.1µM*	23.1µM*
CC(NC(=O)c1ccccc1NC(=O)CN1CCN(c2ccccc2O)CC1)c1ccccc1 (stereo not drawn)	-1.2%	i	3.1%	10.9%	?
CC1(C)CC(NC(=O)c2ccccc2NS(=O)(=O)c2ccc(Br)cc2)CC(C)(C)N1	-10.1%	i	0.5%	6.2%	i
CC(=O)Oc1ccc(Cn2c(C)c(C(=O)NCc3cccc(C(F)(F)F)c3)sc2=O)cc1	/	23.1µM*	-0.9%	/	14.6µM*
CCCCc1nc2n[nH]c(N)c2c2c1CCCC2	0.8%	4.11µM*	0.2%	?	0.517µM*
Cc1ccc(NCc2nc3ccccc3n2CCOc2ccccc2)cc1	5.5%	16.4µM*!	1.0%	18.4%	23.1µM*!
O=C(NCCN1CCN(C(=O)c2ccc(F)cc2)CC1)C(=O)NCc1ccccc1	-12.0%	i	-0.4%	-3.1%	i
COc1ccc(-c2csc(NC(=O)CCCc3nc4ccccc4c(=O)[nH]3)n2)cc1OC	-5.7%	i	3.2%	15.4%	i
CCN(CC)c1ccc(/C=C2\SC(=O)N(C(C)C)C2=O)o1	?	?	?	3.66µM*	i
CCOC(=O)c1c(C)[nH]c(-c2csc(N)n2)c1C	?	?	1.0%	16.4µM*	i
Cc1ccc(C)c(-n2c(-c3ccncc3)n[nH]c2=S)c1	-9.0%	i	-1.8%	-0.3%	i
Oc1cccc(C=NN=C2c3ccccc3-c3ccccc32)c1	-4.8%	i	6.0%	?	18.4µM*
